This is a sample that favours compounds with a hit; in the whole collection about 10% have one here.
BAZ2B block: qHTS Assay for Inhibitors of BAZ2B. Potency, µM (series often up to 114 µM), without a hit: at the top dose activity change, negative = inhibition, hits mostly inhibitors. Bromodomain adjacent to zinc finger domain protein 2B (Homo sapiens), Q9UIF8. AID 504333, 2011. 360,000 compounds, 4.4% hits. AlphaScreen BAZ2B-H3K14Ac peptide displacement; note: % is set by controls: 0 for no effect and ±100 for the full control effect; nearly all actives have a fitted effect of over 60% in size
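AlphaScreen displacement: compounds (up to 110uM) incubated 30 min at room temperature with a preformed 50 nM BAZ2B/50 nM biotinylated H3K14Ac peptide complex in PBS pH 7.4 with Tween-20. Donor and acceptor beads at 10 ug/mL final added, 20 min light-protected before reading.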
HP1b chromo inh: HTS for Inhibitors of HP1-beta Chromodomain Interactions with Methylated Histone Tails. Chromobox protein homolog 1 (Homo sapiens), P83916. AlphaScreen HP1-beta / biotin-H3K9me3 peptide binding. Potency, µM (top dose mostly 114 µM), for the others: top-dose activity change, negative = inhibition, actives largely listed as inhibitors. 390,000 compounds, 0.56% hits; note: nearly all actives have a fitted effect of over 70% in size
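AlphaScreen: HP1-beta (50 nM) preformed 30 min with biotin-H3(1-18)K9me3 peptide (50 nM) in PBS pH 7.4, 0.01% Tween-20. Compound added for 30 min at RT, then streptavidin donor/nickel chelate acceptor beads (10 ug/mL) for 30 min.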
GLS inh: qHTS for Inhibitors of Glutaminase (GLS); 410,000 compounds, 0.21% hits; GLS enzymatic activity, qHTS titration; Glutaminase kidney isoform, mitochondrial (Homo sapiens), O94925; AID 624170, 2012; Potency, µM (highest dose often 45.5 µM), for the others: top-dose activity change, negative = inhibition, most hits filed as inhibitors; note: % is set by controls: 0 for no effect and ±100 for the full control effect
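Coupled fluorescence readout: glutamate oxidase/HRP/Amplex Red detect glutamate formed by hKGA from L-glutamine (1 mM solution added). Buffer 45 mM KH2PO4 pH 8.2, 0.02% Tween-20; reads at t0 and 30 min RT.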
JMJD2A Tudor inh: qHTS Assay for Inhibitors of JMJD2A-Tudor Domain. Potency, µM (top dose mostly 114 µM), for the others: top-dose activity change, negative = inhibition, usual class: inhibitors. 390,000 compounds, 4.4% hits. AlphaScreen JMJD2A-Tudor / H3K4me3 peptide binding. Lysine-specific demethylase 4A (Homo sapiens), O75164. AID 504339, 2011; note: % is set by controls: 0 for no effect and ±100 for the full control effect; nearly all actives have a fitted effect of over 50% in size
G9a inh: qHTS Assay for Inhibitors of Histone Lysine Methyltransferase G9a; 350,000 compounds, 8.8% hits; G9a H3K9 monomethylation, AlphaScreen, 2 h; Histone-lysine N-methyltransferase EHMT2 (Homo sapiens), Q96KQ7; Potency, µM (titrated, usually from 102 µM), without a hit: at the top dose activity, negative = inhibition, most hits filed as inhibitors; note: % is set by controls: 0 for no effect and ±100 for the full control effect; nearly all actives have a fitted effect of over 75% in size
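Signal arises when biotinylated H3K9 peptide, once monomethylated, bridges streptavidin donor and antibody-captured acceptor beads. Enzyme at 20 nM was preincubated 15 min with test compounds; peptide 500 nM and SAM 20 uM then reacted for 2 h.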
* = called active by the depositor; u = inconclusive; x = no result shown; [ ] = another dose, or the depositor's remark. Calls come from the whole dose curve; as a rule, active = well fitted curve in the direction sought with a large enough effect; inconclusive = small, poorly fitted or top-dose-only effect, or another doubt; inactive = no such curve, though single readings can be large; an effect the other way counts as inactive or inconclusive. Potency is the fitted concentration of half-maximal effect.

SMILES	BAZ2B block	HP1b chromo inh	GLS inh	JMJD2A Tudor inh	G9a inh
Cc1cc2ccccc2n1CCNC(=O)C1CC1	-2%	-8%	-1%	u	71µM*
O=c1ccn(Cc2ccccc2)cc1	5%	32%	1%	-3%	29%[59 µM]
CCc1nc(SCC(=O)O)c(C#N)c2c1CCCC2	-9%	45%	-7%	2%[57.1 µM]	1%
O=C(NN=C1CCCCC1)c1cc(-c2ccccc2)n[nH]1	5%	19%	9%	-14%	-13%[59 µM]
CCOC(=O)N1CCN(C(=O)CCCCCn2c(=S)[nH]c3ccsc3c2=O)CC1	-13%	34%	-22%	79µM*	18µM*
CCOC(=O)CSc1nc(C)cc(=O)[nH]1	9%	21%	-4%	-8%	-5%[59 µM]
CCN(Cc1ccccc1)S(=O)(=O)c1ccc(C(=O)N(CCCN(C)C)c2nc3cc4c(cc3s2)OCO4)cc1	25µM*	-12%	7%	56µM*	x
CC1(C)Cc2c(c(=S)nc(-c3ccccc3)n2Cc2cccnc2)CO1	-12%	24%	3%	-2%	35µM*
Cc1ccc(-c2nc(CNC(=O)c3ccco3)cs2)cc1	-16%	34%	3%	-1%	50µM*
CCOc1ccccc1NC(=O)C1CCN(S(=O)(=O)c2ccc(Br)cc2)CC1	8%	46%	1%	10%	-3%[59 µM]
CCOC(=O)N1CCN(C(=O)CCS(=O)(=O)c2ccc(Br)s2)CC1	3%	18%	1%	-9%	-35%
Cc1cccc(S(=O)(=O)NC(=O)C2(C)CCN2C(=O)c2cccc(F)c2)c1 (stereo unspecified)	x	x	0%	x	x
CSc1nc(=NC(C)=O)ss1	u	u	-2%	32µM*	u
Cc1ccc(S(=O)(=O)c2nc(-c3ccco3)oc2N2CCC(C)CC2)cc1	10µM*	-6%	4%	u	x
O=C(O)C1CC=CCC1C(=O)Nc1ccc(N2CCN(Cc3ccccc3)CC2)cc1 (stereo unspecified)	u	-6%	35%	u	u
COc1cc(C2C=C(c3cccs3)Nc3ncnn32)cc(OC)c1OC (stereo unspecified)	-26%	31%	2%	u	32µM*
Cc1ccc(S(=O)(=O)ON2C(=O)c3cccc4cccc(c34)C2=O)cc1	-2%	54%	-2%	-24%	28%[59 µM]
Cc1ccc(Cl)cc1Nc1nc(-c2sc(NC(=O)C(C)(C)C)nc2C)cs1	56µM*	13%	0%	u	u
COc1ccc(S(=O)(=O)N2CCCOC2CNC(=O)C(=O)NCCCn2ccnc2)cc1OC (stereo unspecified)	71µM*	8%	3%	-14%	4%
COCCNC(=O)c1onc(CSc2cc(C)ccc2C)c1C(=O)O	-7%	25%	14%	-13%	-30%
Cc1c([C@H]2[C@@H](CC#N)C2(C)C)c2ccccc2n1C	22µM*	u	16%	u	5%[12.7 µM]
Cc1cc(C(=O)N2CCCC(C(=O)c3cccc4ccccc34)C2)nc(C)n1 (stereo unspecified)	-8%	44%	3%	-12%	-36%
Cc1cc(=O)[nH]c(-n2[nH]c3c(c2=O)CCCC3)n1	13µM*	22%	0%	2.2µM*	-47%[59 µM]
COCCCNC(=O)c1ccc2nc(Cc3ccc(OC)cc3)oc2c1	-5%	25%	1%	-12%	-6%
CCCCN1C(=O)C(=Nc2cccc3cnccc23)c2ccccc21	28µM*	u	29%	u	45µM*
SMILES	BAZ2B block	HP1b chromo inh	GLS inh	JMJD2A Tudor inh	G9a inh
CCn1c2ccccc2c2cc(CN3CCN(Cc4ccccc4C)CC3)ccc21	56µM*	u	0%	5.6µM*	1.8µM*
Cn1c(=O)c2c(nc(SCC(=O)N3CCOCC3)n2C)n(C)c1=O	5%	21%	-2%	-7%	-5%[59 µM]
C=CCn1c(SCc2csc(-c3ccc(C)cc3)n2)nnc1-c1ccccc1OC	2%	11%	2%	u	32µM*
COc1ccc(OCCn2c(C)nc3cc(C)c(C)cc32)cc1	-25%	15%	5%	u	u
Cc1nnc(SC(C)C(=O)Nc2ccc(N3CCOCC3)cc2)n1Cc1ccccc1 (stereo unspecified)	0%	13%	18%	-10%	71µM*
CCc1ccccc1N(C(=O)CCC(=O)Nc1cc(C)on1)C(C(=O)NC1CCCC1)c1ccco1 (stereo unspecified)	-7%	56%	2%	-22%	u
Cc1ccc(C(=O)OCC2OC3OC(C)(C)OC3C2O)cc1 (stereo unspecified)	12%	36%	-6%	5%	16%
COc1ccc(CCN2CC(C(=O)NCCc3ccc(C(F)(F)F)cc3)CCC2=O)cc1 (stereo unspecified)	1%	52%	0%	-9%	18%
CNC(=S)Nc1cccc(C(C)=O)c1	-17%	22%	14%	-4%[11.4 µM]	-17%
c1ccc(CSc2ccc(-c3ccco3)nn2)cc1	-4%	30%	-6%	-8%	25µM*
CN(C)CCOc1ccc(-c2c(-c3ccsc3)sc3ccccc23)cc1	x	-37%	10%	50µM*	x
C#CCOCCOCCOCCNc1nc(N2CCN(C(=O)[C@H]([C@@H](C)CC)n3cc(CCCCN)nn3)CC2)nc(N2CCN(C(=O)[C@H]([C@@H](C)CC)n3cc(CCCN=C(N)N)nn3)CC2)n1	-32%	16%	-5%	-21%	-9%[2.33 µM]
O=c1c2cc(N3CCOCC3)ccc2[nH]c(=S)n1Cc1ccco1	u	-51%	-7%	50µM*	7.1µM*
CCC1CCCCN1C(=O)CSc1nc2c([nH]c3ccccc32)c(=O)n1-c1cccc(OC)c1 (stereo unspecified)	-18%	-2%[57 µM]	0%	-34%	-1%[59 µM]
Cc1cc(NC(=O)CSc2nnc(-c3ccco3)n2CC2CCCO2)no1 (stereo unspecified)	8%	32%	-1%	-19%	2%[59 µM]
O=C(CCNS(=O)(=O)c1cccs1)N1CCN(c2cccc(C(F)(F)F)c2)CC1	4%	6%	8%	-14%	0%[2.33 µM]
CCOCCn1c(N2CCCC2)nc2c1c(=O)[nH]c(=O)n2C	56µM*	18%	6%	-6%	u
NNC(=O)CNc1ccccc1Cl	-4%	33%	4%	-15%	1%
O=C(O)c1cccc2c(/C=N/Nc3ccccn3)c[nH]c12	-14%	34%	-8%	-7%	x
COc1ccc(NS(=O)(=O)c2cc3[nH]c(=O)c(=O)[nH]c3cc2C)cc1OC	79µM*	40%	30%	-5%	-26%[59 µM]
O=C(O)c1cc(N/N=C/c2ccc(N3CCOCC3)cc2)ccc1Cl	u	52%	18%	-34%	-138%[59 µM]
O=C(CSc1ncn(-c2ccccc2)n1)Nc1ccc2c(c1)OCO2	-1%	12%	9%	89µM*	u

Compound activity (PubChem)
